In experiment [1] the test system is DLD1. The experiment can be described thus: cell viability (CellTiter-Glo) relative to plate median (fraction of plate median); higher = more viable cells. Particulars: 5 µM; treatment time 24 h; reporter: 7TFP. The gist of the method:
(§1)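 Colorectal cancer lines with stably integrated lentiviral TCF/Wnt firefly luciferase reporters received library compounds at a final 5 µM, 24 h after seeding into 384-well plates, for a 24 h exposure. Reported figures are plate-median-normalised firefly luciferase or CellTiterGlo luminescence per well. They average two independent replicates.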
(In general: Cellular ATP, detected with luciferase, serves as a proxy for viable cell number.)

Experiment [2] relates to HCT116. Described as above. Particulars: 5 µM; treatment time 24 h; reporter: TCF4/Wnt. The gist of the method: as §1
In experiment [3] the test system is SW480. Described as above. Particulars: 5 µM; treatment time 24 h; reporter: 7TFP. The gist of the method:
as §1

The test system of experiment [4] is DLD1. The experiment can be described thus: TCF/Wnt firefly luciferase reporter signal relative to plate median (fraction of plate median); higher = higher Wnt reporter signal. To be noted: 5 µM; treatment time 24 h; reporter: 7TFP. The gist of the method: as §1
For orientation: A reporter such as luciferase makes a cellular process visible.

Experiment [5] relates to SW480. The description is as above. To be noted: 5 µM; treatment time 24 h; reporter: 7TFP. The gist of the method:
as §1

SMILES strings stand for the structures. ± gives the standard deviation of the averaged measurements.

Consider `C/C=C(/C)C(=O)O[C@H]1CC[C@@]2(C)[C@@H]3CC[C@H]4[C@]5(O)C[C@H](O)[C@@]6(O)[C@@H](CN7C[C@@H](C)CC[C@H]7[C@@]6(C)O)[C@]5(O)C[C@@]42O[C@]13O`, for which the cell viability in experiment [1] was determined as 0.994 ± 0.037; in experiment [2], 0.995 ± 0.021; in experiment [3], 0.946 ± 0.017. Also, the entries for the “TCF/Wnt firefly luciferase reporter signal” value in experiment [4] and in experiment [5] were 0.952 ± 0.036 and 0.9235 ± 0.0078, respectively.
`CC(C)Nc1nc(Cl)nc(NC(C)C)n1`: the cell viability in experiment [1] is 1.02 ± 0.049; in experiment [2], 0.952 ± 0.0014; in experiment [3], 0.949 ± 0.025. Besides, the “TCF/Wnt firefly luciferase reporter signal” value in experiment [4] came out at 0.973 ± 0.038; in experiment [5] it was 0.944 ± 0.018.
Turning to `CCCC(=O)O[C@@H]1[C@@H](C)[C@@]2(O)[C@@H](C=C(CO)C[C@]3(O)C(=O)C(C)=C[C@@H]23)[C@@H]2C(C)(C)[C@]12OC(=O)CCC`, the figures for the cell viability in experiment [1], in experiment [2] and in experiment [3] were 0.9955 ± 0.0021, 0.991 ± 0.069 and 1.02 ± 0.033, respectively. The “TCF/Wnt firefly luciferase reporter signal” value in experiment [4] was 1.03 ± 0.1; in experiment [5] it was 0.984 ± 0.0085.
Taken in the same sequence, the figures for `CN1CCc2cc3c(cc2C1O)OCO3` (stereo not given) were 1.01 ± 0.026, 1.03 ± 0.047, 0.995 ± 0.021, 0.956 ± 0.037 and 0.942 ± 0.064.
On to `C/C=C/[C@H]1O[C@@](O)([C@@H](C)[C@H](O)[C@H](C)[C@H]2OC(=O)/C(OC)=C/C(C)=C/[C@@H](C)[C@@H](O)[C@@H](CC)[C@@H](O)[C@H](C)C/C(C)=C/C=C/[C@@H]2OC)C[C@@H](O[C@H]2C[C@@H](O)[C@H](OC(N)=O)[C@@H](C)O2)[C@@H]1C` [Concanamycin A], for which the figures for the cell viability in experiment [1], in experiment [2] and in experiment [3] were 0.886 ± 0.095, 0.998 ± 0.059 and 1.04 ± 0.035, respectively. In addition, the “TCF/Wnt firefly luciferase reporter signal” value in experiment [4] amounted to 0.806 ± 0.2; in experiment [5], 0.9 ± 0.12.
On the same counts, the results for `O=C(NC(=O)c1c(F)cccc1F)Nc1cc(Cl)c(OC(F)(F)C(F)C(F)(F)F)cc1Cl` (stereo not given) are 0.985 ± 0.05, 0.984 ± 0.066, 0.987 ± 0.013, 0.907 ± 0.028 and 1.03.
On to `OCC(O)Cc1ccc2c(c1)OCO2` (stereo not given), for which the cell viability in experiment [1] is 1.03 ± 0.095; in experiment [2], 1.04 ± 0.014; in experiment [3], 1.02 ± 0.033. Further, the “TCF/Wnt firefly luciferase reporter signal” value came to 0.922 ± 0.091 in experiment [4] and 0.985 ± 0.036 in experiment [5].
For `C=CCc1ccc(OC)cc1`, the values for the cell viability in experiment [1], in experiment [2] and in experiment [3] were 1.06 ± 0.092, 1 ± 0.025 and 1.03 ± 0.035, respectively. The “TCF/Wnt firefly luciferase reporter signal” value was 1.2 ± 0.11 in experiment [4] and 1.025 ± 0.0071 in experiment [5].
For the compound `CC(C)CCCC1(C)C=Cc2c(O)c3c(c(CCC(C)C)c2O1)OC12C(CC4CC1C(C)(C)OC2(CCC(C)C(=O)O)C4O)C3=O` (stereo not given), the cell viability is 1.08 ± 0.042 in experiment [1], 0.997 ± 0.0042 in experiment [2] and 1.07 ± 0.092 in experiment [3]. Further, the “TCF/Wnt firefly luciferase reporter signal” value was found to be 1.06 ± 0.014 in experiment [4] and 1.06 ± 0.092 in experiment [5].
In the case of `CNC(=O)ON=C(C)SC`, the cell viability in experiment [1] was 1.01 ± 0.021; in experiment [2], 0.928 ± 0.1; in experiment [3] it was 0.985 ± 0.035. The figures for the “TCF/Wnt firefly luciferase reporter signal” value in experiment [4] and in experiment [5] were 0.98 ± 0.029 and 0.933 ± 0.058, respectively.
Regarding `O[C@@H]1C[C@H]2CCC[C@@H](C1)N2Cc1ccccc1`, the figures for the cell viability in experiment [1], in experiment [2] and in experiment [3] were 0.9315 ± 0.0035, 0.996 ± 0.048 and 0.949 ± 0.037, respectively. In addition, the entries for the “TCF/Wnt firefly luciferase reporter signal” value in experiment [4] and in experiment [5] were 1.1 ± 0.042 and 0.893 ± 0.013, respectively.
As to `O=c1[nH]c2ccccc2n1C1CCN(CCCC(c2ccc(F)cc2)c2ccc(F)cc2)CC1`, the cell viability is 0.95 ± 0.013 in experiment [1], 0.922 ± 0.065 in experiment [2] and 1.01 ± 0.019 in experiment [3]. The “TCF/Wnt firefly luciferase reporter signal” value in experiment [4] was determined as 1.02 ± 0.014; in experiment [5], 0.88 ± 0.12.
In the case of `CC(C)c1cc2c(c(O)c1O)[C@@]1(C(=O)O)CCCC(C)(C)[C@@H]1CC2`, the results for the cell viability in experiment [1], in experiment [2] and in experiment [3] were 0.981 ± 0.013, 1.03 ± 0.079 and 1.03 ± 0.021, respectively. For the same compound, the entries for the “TCF/Wnt firefly luciferase reporter signal” value in experiment [4] and in experiment [5] were 1.03 ± 0.021 and 0.944 ± 0.11, respectively.
For the compound `CC[C@@]1(O)C[C@H](O[C@H]2C[C@H](N(C)C)[C@H](O)[C@H](C)O2)c2c(cc3c(c2O)C(=O)c2c(O)cccc2C3=O)[C@H]1C(=O)OC`, the values for the cell viability in experiment [1], in experiment [2] and in experiment [3] were 1.07 ± 0.17, 0.9035 ± 0.0064 and 1.2 ± 0.12, respectively. Besides, the “TCF/Wnt firefly luciferase reporter signal” value came to 1.4 ± 0.05 in experiment [4] and 0.842 ± 0.028 in experiment [5].

(Values after the supplement of paper PMC6522484.)
